# Screening data from PubChem.
# APE1 inh = qHTS Assay for Inhibitors of the Human Apurinic/apyrimidinic Endonuclease 1 (APE1); 350,000 compounds, 0.35% hits; DNA repair nuclease/redox regulator APEX1 (Homo sapiens), P27695; Potency, µM (doses to about 65.8 µM), inactives show at the highest dose activity change, negative = inhibition, usual class: inhibitors; recombinant APE1, TAMRA/BHQ-2 abasic DNA cleavage fluorescence;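 further: plate controls were vehicle for no effect and reference inhibitor for full effect; nearly all actives have a fitted effect of over 55% in size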
#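 Readout is kinetic fluorescence (ex 525, em 598 nm) from cleavage of 50 nM TAMRA/BHQ-2 THF abasic duplex by 0.75 nM APE1, compound added 15 min beforehand at RT.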
# RECQ1 helicase = qHTS Assay for Inhibitors of RecQ-Like Dna Helicase 1 (RECQ1); ATP-dependent DNA helicase Q1 (Homo sapiens), P46063; 240,000 compounds, 0.54% hits; RECQ1 DNA unwinding, red fluorescence kinetic read; Potency, µM (series often up to 57.3 µM), for inactives: top-dose activity, negative = inhibition, most hits filed as inhibitors;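 further: plate controls were vehicle for no effect and no enzyme for full effect; nearly all actives have a fitted effect of over 30% in size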
#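 RECQ1T1 50 nM; forked duplex (20 bp + 30-nt ss tails) 200 nM, ATP 2 mM final; pH 8.0, 2 mM MgCl2, 2.5 ug/ml poly(dI-dC); 15 min compound preincubation; discontinuous kinetic read over 2 h at RT.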
# JMJD2E inh = qHTS Assay for Inhibitors of Human Jumonji Domain Containing 2E (JMJD2E); Lysine-specific demethylase 4E (Homo sapiens), B2RXH2; JMJD2E catalytic domain, FDH-coupled NADH fluorescence (FDH is formaldehyde dehydrogenase); Potency, µM (titrated, usually from 57.1 µM), for the others: at the top dose activity change, negative = inhibition, hits mostly inhibitors; 230,000 compounds, 1.6% hits; active means well fitted inhibition curve with a large enough effect, not every such curve was filed as active; inconclusive means small, poorly fitted or top-dose-only effect, or another doubt; inactive means no such curve, though single readings can be large or run the other way;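 further: 0% = wells with enzyme and -100% = buffer wells without enzyme; nearly all actives have a fitted effect of over 50% in size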
# Target sequence (B2RXH2 1-337 limits assumed): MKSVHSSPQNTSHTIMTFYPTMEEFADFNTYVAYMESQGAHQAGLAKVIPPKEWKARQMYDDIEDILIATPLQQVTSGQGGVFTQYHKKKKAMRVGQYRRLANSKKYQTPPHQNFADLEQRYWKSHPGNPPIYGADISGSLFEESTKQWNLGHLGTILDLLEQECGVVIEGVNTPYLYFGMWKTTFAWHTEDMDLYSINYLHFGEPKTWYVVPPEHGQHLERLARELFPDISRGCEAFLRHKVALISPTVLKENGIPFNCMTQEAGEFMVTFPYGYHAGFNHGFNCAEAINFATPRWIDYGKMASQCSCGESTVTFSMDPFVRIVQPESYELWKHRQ
# BLM helicase inh = qHTS Assay for Inhibitors of Bloom's syndrome helicase (BLM). RecQ-like DNA helicase BLM (Homo sapiens), P54132. recombinant BLM DNA unwinding, fluorescence dequenching. Potency, µM (top dose mostly 56.1 µM), for inactives: at the highest dose activity change, negative = inhibition, usual class: inhibitors. 350,000 compounds, 0.2% hits. AID 2528, 2010;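 further: plate controls were vehicle for no effect and no enzyme for full effect; nearly all actives have a fitted effect of over 35% in size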
# L3MBTL1 block = qHTS Assay for the Inhibitors of L3MBTL1; Potency, µM (doses to about 57.1 µM), without a hit: at the highest dose activity, negative = inhibition, usual class: inhibitors; 230,000 compounds, 0.66% hits; AID 485360, 2010; AlphaScreen L3MBTL1–H3K9me1 peptide binding; Lethal(3)malignant brain tumor-like protein 1 (Homo sapiens), Q9Y468; further: nearly all actives have a fitted effect of over 60% in size
#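 L3MBTL1 (50 nM) pre-complexed 30 min with biotinylated H3(1-15)K9me1 peptide (75 nM), then compounds added for 30 min at room temperature; AlphaScreen streptavidin donor/nickel chelate acceptor beads (10 ug/mL final) read after 30 min dark incubation.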
# TDP1 block = qHTS Assay for Inhibitors of Tyrosyl-DNA Phosphodiesterase (TDP1); Tyrosyl-DNA phosphodiesterase 1 (Homo sapiens), Q9NUW8; recombinant TDP1, AlphaScreen DNA substrate cleavage; Potency, µM (doses to about 130 µM), for inactives: at the top dose activity change, negative = inhibition, usual class: inhibitors; 350,000 compounds, 0.28% hits; further: nearly all actives have a fitted effect of over 40% in size
#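 Recombinant human Tdp1 (E. coli-expressed, 1 nM final) preincubated with compounds 15 min at room temperature, then 5'-biotin/3'-phosphotyrosine-FITC DNA substrate (15 nM final) added for 5 min. AlphaScreen beads (10 ug/ml final) added 10 min; cleavage lowers signal.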
# * = called active by the depositor; i = inactive; ? = inconclusive; nt = no result shown; ! = not confirmed by another sample; [ ] = remark or other dose. The entries come from a sample that favours hits as a whole. Unless noted, the call rests on the fitted dose curve; in most records, active means well fitted curve in the direction sought with a large enough effect; inconclusive means small, poorly fitted or top-dose-only effect, or another doubt; inactive means no such curve, though single readings can be large; an effect the other way counts as inactive or inconclusive. Unless noted, on the % scale 0 is the no-effect control and ±100 the full control effect; potency means the concentration at half of the fitted maximal effect.
SMILES,APE1 inh,RECQ1 helicase,JMJD2E inh,BLM helicase inh,L3MBTL1 block,TDP1 block
CCN1/C(=C\C=C\C2=[N+](CC)c3ccccc3C2(C)C)C(C)(C)c2ccccc21,32µM*,28µM*,-10%,7.9µM*,nt,8%
CCn1cc(C=C2C(=O)NC(=O)NC2=O)c2ccccc21,-3%,nt,nt,-1%,nt,nt
CN=C=O,5%,0%,nt,nt,nt,10%
COc1ccc(/C=C2/C(=O)N(Cc3ccco3)C(=O)N(C(C)C)C2=O)cc1,22µM*,25µM*,?,-22%,?,-13%
CCOc1cc(C=O)ccc1O,17%,-4%,nt,nt,-3%,2%
O=C1NC(=O)C2(Cc3ccccc3N3CCCC32)C(=O)N1c1ccc(Cl)cc1 (stereo unspecified),-6%,-15%,25µM*,-1%,-10%,11%
Cc1cccc2c3c(ccc12)C1=C(C(=O)C3=O)[C@@H](C)CO1,-3%,14%,nt,-10%,nt,18%
CCC1(C)OC(c2ccccc2)=C/C(=C/C=C2C(=O)NC(=O)NC2=O)O1 (stereo unspecified),5%,8.9µM*,9%,-23%,?,3%
COc1cc2c(c(OC)c1OC)-c1ccc(O)c(=O)cc1[C@H](N)CC2,12%[21 µM],-7%[25.9 µM],7.9µM*,-16%[21.4 µM],nt,19%[21 µM]
CC1(C)C(C(=O)O)N2C(=O)CC2S1(=O)=O (stereo unspecified),16%,i,nt,-1%,nt,1%
CCCCCc1cc(O)c2c(c1)OC(C)(C)C1CC=C(C)CC21 (stereo unspecified),nt,nt,nt,-11%,nt,nt
COc1cccc(N2CCN(Cc3ccc(Cl)cc3)CC2)c1,-9%,-5%,20µM*,-2%,-24%,4%
Clc1nc(Cl)nc(Nc2ccccc2Cl)n1,3%,-6%,nt,nt,nt,6%
CN(C)C1C(=O)C(C(N)=O)C(=O)C2(O)C(=O)C3C(=O)c4c(O)cccc4C(C)(O)C3C(O)C12 (stereo unspecified),nt,i,nt,-5%,nt,?
COc1ccc2c(c1)[nH]c1c(C)nccc12,7.9µM*!,3%,?,91%,9%,-1%
O=C(O)c1cccc2c1NC(C(=O)O)C1CC(Sc3ccccc3[N+](=O)[O-])C(Cl)C21 (stereo unspecified),3%,3%,-2%,?,2.2µM*,nt
O=C1/C(=C\c2ccccc2)C[C@@]2(O)[C@H]3Cc4ccc(O)c5c4[C@@]2(CCN3CC2CC2)[C@H]1O5,1%,i,nt,nt,nt,11%
O=C1C=Cc2ccccc2C1=O,?,28µM*,14µM*,-1%,-25%,-11%
CCOc1ccc2nc(N=Nc3c(O)[nH]c(=O)[nH]c3=O)sc2c1,1%,13%,-1%,1%,-13%,40µM*
CC1=C2C(=O)C3C(CC=C4C[C@@H](O)CC[C@@]43C)[C@@H]2CC[C@]12O[C@@H]1C[C@H](C)CN[C@H]1C2C (stereo partly specified),-2%,-22%,nt,-7%,nt,6%
O=Cc1ccc(O)c(O)c1,4%,-5%,4.5µM*,-6%,1%,-5%
CC(=O)O[C@H]1C(=O)[C@@]2(C)C([C@H](OC(=O)c3ccccc3)[C@]3(O)C[C@H](OC(=O)[C@H](O)[C@@H](NC(=O)c4ccccc4)c4ccccc4)C(C)=C1C3(C)C)[C@]1(OC(C)=O)CO[C@@H]1C[C@@H]2OC(=O)[C@H](C)NC(=O)c1ccc(-c2c3ccc(=O)cc-3oc3cc(O)ccc23)c(C(=O)O)c1 (stereo partly specified),3.2µM*,3.2µM*,nt,3.2µM*,nt,26%[21 µM]
Cc1cc(C=C2C(=O)N(C)C(=S)N(C)C2=O)c(C)n1-c1ccncc1,-4%,25µM*,0%,-9%,-22%,9%
C/C=C(\C)C(=O)N[C@@H](c1ccccc1)[C@@H](O)C(=O)O[C@H]1C[C@@]2(O)[C@@H](OC(=O)c3ccccc3)C3[C@](C)(C(=O)[C@H](OC(C)=O)C(=C1C)C2(C)C)[C@@H](O)C[C@H]1OC[C@@]31OC(C)=O (stereo partly specified),7%,-13%,nt,-2%,4%,6%
O=C(O)Cc1cccnc1C(=O)O,-5%,-15%,1.6µM*,1%,nt,11%
